# Source: PubChem BioAssay
# NALP3 yeast inh: NALP3 inhibition in yeast | hit rate 0.39% among 330,000 | inhibition, % at 10 µM | Yeast reconstituted NLRP3/ASC/caspase-1, beta-gal luminescence, 24 h;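 active = inhibition of 50% or more; inactive = inhibition below 50%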;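 note: plate controls were induced DMSO wells for no effect and uninduced yeast grown without galactose for full effect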
# tim10-1 inh: tim10-1 yeast growth inhibition; S. cerevisiae tim10-1 ts strain growth, BacTiter-Glo, 24 h; inhibition, % at 20 µM; hit rate 2.2% among 330,000;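 active = inhibition of at least 40%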;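 note: mutant grown at 25 °C; 0% = DMSO wells with yeast and 100% = wells holding no yeast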
# NALP1 yeast inh: NALP1 inhibition. S. cerevisiae NALP1/ASC/caspase-1 growth, X-gal OD620, 72 h. inhibition, % at 10 µM. hit rate 0.61% among 280,000. AID 2071; in the data active = inhibition mostly above about 24%, no sharp cut-off; inactive = mostly below about 32%
# tim23-1 inh: tim23-1 yeast growth inhibition | S. cerevisiae tim23-1 growth, BacTiter-Glo luminescence, 24 h | inhibition, % at 20 µM | hit rate 1.3% among 330,000 | AID 463212;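 active = growth inhibition of the mutant yeast at or above 50%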;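 note: temperature-sensitive mutant grown at 25 °C; plate controls were DMSO-treated mutant yeast for no effect and medium wells lacking yeast for full effect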
# TIM10 inh: inhibits growth of TIM10 yeast strain | hit rate 1.4% among 330,000 | inhibition, % at 10 µM | S. cerevisiae TIM10 strain growth, BacTiter-Glo luminescence, 24 h | AID 463195;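 active = inhibition of 40% or more at the single tested concentration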;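 note: wild-type TIM10 isogenic control strain grown at permissive 25 °C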
# tim10-1 confirm: tim10-1 yeast growth inhibition, confirmed; inhibition, % at 20 µM; shares compounds with tim10-1 inh; hit rate 56% among 7,400; S. cerevisiae tim10-1 ts strain growth, BacTiter-Glo, 24 h;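 active = inhibition of yeast growth at or above a set limit in either of two repeat tests at 20 µM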;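 note: tim10-1 mutant grown at permissive 25 °C to find synthetic lethal compounds; 0% = DMSO yeast wells and 100% = medium wells without yeast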
# * marks the source's active call; other numbers are inactive results; / = no result shown. Most compounds without a hit are left out; they make up all but 4% or so of the library.
SMILES,NALP3 yeast inh,tim10-1 inh,NALP1 yeast inh,tim23-1 inh,TIM10 inh,tim10-1 confirm
CCOc1ncccc1C(=O)NNC(=O)CSc1ccc(Cl)cc1,4,-3,/,-8,1,/
COc1cccc(OC)c1C(=O)Nc1ccccc1C(=O)N1CCCC1,22,-26,6,5,-7,/
COc1ccccc1C(=O)Nc1nnc(S(=O)(=O)N2CCCCC2)s1,18,48*,12,44,19,14
CCOC(=O)[C@H]1[C@H]2COc3ccc(C)cc3[C@@H]2N2C(=O)c3cc(Cl)ccc3NC(=O)[C@@]12C,-1,40*,/,34,23,17
COc1cccc(OC)c1-c1nn2c(-c3ccco3)nnc2s1,-6,45*,-4,22,20,31*
COc1ccc2[nH]cc(CCNC(=O)c3ccco3)c2c1,8,-2,/,-4,5,/
O=C(C1CCC1)N1CCC(O)(c2cccc(F)c2)CC1,5,5,11,9,-6,/
CCCCCCCC[n+]1c(C)n(-c2ccccc2)c2ccc(NC(C)=O)cc21,-3,21,6,5,13,/
Cc1nc([N+](=O)[O-])c(SCC(N)=O)n1Cc1ccccc1,15,-12,4,4,-1,/
COc1ccc(C(C)(C)NC(=O)C2CCC(=O)N(C3CCCC3)C2)cc1OC (stereo not given),6,4,20,2,8,/
O=C(Nc1cccc(Cl)c1)c1csc(-c2ccccc2)n1,21,44*,33,32,22,9
CC(=O)c1ccc(-c2cccc(-c3nc4ccccn4c3NC3CCCCC3)c2)cc1,21,25,/,19,23,/
COc1ccc(-c2csc(NC(=O)c3ccccc3OC)c2C(=O)O)cc1OC,7,-32,-9,-6,-8,/
COc1ccc(-c2nn(-c3ccccc3)cc2/C=C(\CC(=O)O)c2nc3ccccc3s2)cc1OC,1,71*,20,33,19,41*
Oc1c(C(Nc2nc3ccccc3s2)c2ccco2)ccc2cccnc12 (stereo not given),-12,43*,-8,40,15,7
COc1ccc(CCNC(=O)Nc2cccs2)c(OC)c1,15,41*,14,32,24,36*
Cc1[nH]n(-c2ccccc2)c(=O)c1Sc1ccc(Cl)cc1,-16,13,-3,21,19,/
CCN(Cc1ccncc1)C(=O)C(CO)c1ccccc1 (stereo not given),2,-37,8,-9,5,/
Cc1ccc(N2CCN(S(=O)(=O)c3ccc4c(c3)oc(=O)n4C)CC2C)cc1 (stereo not given),20,10,-3,7,5,/
Oc1ccc(Br)cc1-c1ccn[nH]1,14,38,39,23,25,/
OC(COc1ccc(Br)cc1)Cn1ccnc1 (stereo not given),8,7,0,-6,0,/
Cc1ccc(S(=O)(=O)N/N=C2/CC(c3ccccc3)Oc3ccccc32)cc1[N+](=O)[O-] (stereo not given),-3,20,-2,14,28,/
O=S(=O)(c1cccc(-c2cn3cc(Cl)ccc3n2)c1)N1CCOCC1,-31,42*,-17,36,22,32*
COc1cccc(OC)c1C(=O)Nc1cccc(NC(=O)c2cccs2)c1,14,12,23,21,4,/
CN(C)CC/C=C1\c2ccccc2Sc2cc(F)c(Cl)cc21,26,23,/,-45,0,/
SMILES,NALP3 yeast inh,tim10-1 inh,NALP1 yeast inh,tim23-1 inh,TIM10 inh,tim10-1 confirm
O=C(c1ccc(S(=O)(=O)Cc2ccccc2Cl)c([N+](=O)[O-])c1)N1CCN(c2ccccn2)CC1,13,52*,6,44,39,39*
COCCOC(=O)C(C#N)c1nc2ccccc2nc1N1CCN(Cc2ccccc2)CC1 (stereo not given),22,25,8,25,23,/
O=C(NCc1cccnc1)C1CC(c2ccccc2O)=NO1 (stereo not given),15,8,-2,3,-1,/
Cc1oc(-c2ccc(Cl)cc2)nc1CS(=O)CC(=O)NC1CCCCC1 (stereo not given),-25,40*,5,41,32,33*
Cc1cccc(C)c1-n1c(C)cc(/C=N\NC(=O)CC(=O)NC2CCCCC2)c1C,-10,41*,24,22,22,27
COc1cc(C)c(CN2CCN(C(C)C(=O)NC(C)c3ccccc3)CC2)cc1OC (stereo not given),2,-12,16,12,13,/
Cc1cccc(CSCCNC(=O)CSCc2ccc([N+](=O)[O-])cc2)c1,15,46*,21,30,20,28
CCN(CC)C(=S)NC(=O)c1ccc(OC)c(Br)c1,17,44*,25,27,18,19
Cc1onc(-c2ccccc2Cl)c1C(=O)N1CCN(c2nc3ccccc3s2)CC1,6,49*,34*,32,33,29
COc1ccc(/C(N)=N/OC(=O)c2cccc([N+](=O)[O-])c2)cc1OC,14,42*,22,11,6,15
CSc1ccccc1NC(=S)N/N=C/c1cccn1Cc1ccc(F)cc1,19,44*,-8,12,23,30
O=[N+]([O-])c1ccccc1S(=O)(=O)N1CCN(Cc2ccc3c(c2)OCO3)CC1,12,13,20,6,21,/
O=C(c1ccc2ncsc2c1)N1CCN(c2ccccc2Cl)CC1,13,49*,3,42,18,38*
COC(=O)CS(=O)(=O)c1nnc([C@H](Cc2ccccc2)NC(=O)OC(C)(C)C)o1,13,44*,13,23,18,38*
COCCCNC(=O)c1c(N)n(/N=C/c2cccnc2)c2nc3ccccc3nc12,12,30,4,0,9,/
COC(=O)CSc1nnc([C@H](Cc2ccccc2)NC(=O)OC(C)(C)C)o1,12,16,8,19,-5,/
CCN(CC)C(=S)SCC(=O)Nc1nc(-c2ccccc2)c(-c2ccccc2)o1,-54,41*,29,18,19,12
Cc1cc(NCCCn2ccnc2)n2ncc(-c3ccc(Cl)cc3)c2n1,21,41*,-1,36,25,21
Nc1ccc2oc(-c3ccccc3Cl)nc2c1,7,25,28,22,5,/
CC(=C/c1ccccc1)/C=N/n1c(-c2ccncc2)n[nH]c1=S,21,40*,-38,45,40,38*
CCc1ccccc1NC(=O)CCc1c(C)nn(-c2ccc(N3CCOCC3)nn2)c1C,10,62*,7,10,12,-9
CCOc1ccccc1N1CCN(C(=O)Nc2cccc(Cl)c2)CC1,21,44*,13,14,21,14
Cc1ccc(S(=O)(=O)NCc2ccc(C(=O)NCCCN3CCC(Cc4ccccc4)CC3)cc2)cc1,1,-7,52,-5,5,/
COc1cc(/C=C2\C(=O)ON=C2c2ccccc2)cc(Br)c1O,19,39,19,44,11,/
Cc1ccc(NS(=O)(=O)c2c(C)noc2C)cc1,9,-1,17,10,-23,/
